Data from PubChem BioAssay (NCATS).
Inconclusive results are not listed. Entries that show only a call come without a potency. The source made the active and inactive calls. Calls come from the whole dose curve; as a rule, active = well fitted inhibition curve with a large enough effect; inconclusive = small, poorly fitted or top-dose-only effect; inactive = no such curve, though single readings can be large or run the other way.

What follows are molecules tested against Furin (Homo sapiens) (UniProt P09958) (assay: Furin counterscreen qHTS for Zika virus inhibitors (AID 1347149; note: nearly all actives have a fitted effect of over 70% in size)). Settings: furin enzymatic counterscreen, fluorogenic substrate; series mostly up to 114 µM.
Furin (Homo sapiens), sequence (P09958 whole entry, looked up): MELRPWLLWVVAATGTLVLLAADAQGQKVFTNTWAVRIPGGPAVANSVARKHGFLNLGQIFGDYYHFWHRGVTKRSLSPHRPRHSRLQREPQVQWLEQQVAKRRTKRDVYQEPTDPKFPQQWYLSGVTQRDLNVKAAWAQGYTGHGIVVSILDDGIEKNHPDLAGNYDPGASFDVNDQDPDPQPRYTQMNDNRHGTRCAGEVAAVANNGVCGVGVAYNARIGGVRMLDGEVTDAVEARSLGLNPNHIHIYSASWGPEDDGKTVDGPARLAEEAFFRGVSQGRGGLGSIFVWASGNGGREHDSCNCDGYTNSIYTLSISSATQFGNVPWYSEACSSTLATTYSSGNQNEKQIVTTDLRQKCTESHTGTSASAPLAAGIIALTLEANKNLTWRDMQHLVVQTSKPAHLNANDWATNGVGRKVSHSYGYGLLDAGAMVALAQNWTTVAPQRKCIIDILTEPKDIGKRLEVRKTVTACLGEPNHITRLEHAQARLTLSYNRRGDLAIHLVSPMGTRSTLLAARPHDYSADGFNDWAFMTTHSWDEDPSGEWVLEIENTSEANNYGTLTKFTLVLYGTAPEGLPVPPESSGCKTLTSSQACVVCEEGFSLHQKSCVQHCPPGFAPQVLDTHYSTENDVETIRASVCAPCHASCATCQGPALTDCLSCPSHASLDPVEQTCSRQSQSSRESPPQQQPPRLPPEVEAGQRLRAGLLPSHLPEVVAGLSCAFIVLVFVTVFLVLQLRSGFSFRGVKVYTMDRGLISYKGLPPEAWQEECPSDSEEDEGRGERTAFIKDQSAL
Excerpt: Avindra Nath, Ph.D., National Institute of Neurological Disorders and Stroke (NINDS), Bethesda, MD
Radhakrishnan Padmanabhan, Ph.D., Georgetown University (GU), Washington D.C.
Zika Virus causes congenital defects, including microcephaly and is associated with Guillain-Barre syndrome, eningoencephalitis and myelitis in infected adult. […] Using a target-based approach, we hope to establish a screening paradigm to uncover novel, cell-active NS2B-NS3 protease (Zika Virus) specific inhibitors from NCATS' collection of small molecules using qHTS.
Four assay panel was created to identify potential Zika Virus inhibitors. Namely, (1) GU unlinked NS2B-NS3 AMC tagged protease qHTS, (2) GU unlinked NS2B-NS3 Rhodamine tagged protease qHTS, (3) NINDS linked NS2B-NS3 AMC tagged protease qHTS, (4) NINDS linked NS2B-NS3 Rhodamine tagged protease qHTS. Active compounds were re-acquired and re-screened to confirm inhibition. Inhibitors were further screened against various confirmatory and counterscreens in dose response format.
Early Translation Branch (ETB)
National Center for Advancing Translational Sciences (NCATS), Rockville, MD
National Institute of Health (NIH), Bethesda, Maryland
1536-well Furin BOC-RVRR-AMC Protocol:
Human recombinant Furin Serine Protease was purchased from Peprotech (catalog #450-47; full length; Rocky Hill, NJ). Briefly, 3 microL of enzyme (final concentrations of 5 nM), in assay buffer (100 mM HEPES pH 7.0, 1 mM CaCl2 with 0.01% Triton X-100) were dispensed into a 1,536-well solid-bottom black plate (Greiner Bio One, Monroe, NC). Twenty-three nL of compounds (final concentration range 7.28 nM to 114 microM) or control Furin Inhibitor I (Dec-RVKR-CMK; final concentration range 0.248 nM to 8.12 microM) were transferred via Wako Pin-tool (Wako Automation, Richmond, VA). Samples were incubated (RT, protected from light) for 15 minutes followed by a 1 microL substrate addition of BOC-RVRR-AMC (final concentration of 2 microM; Km = ~15 muM90). Plates were then read immediately on a ViewLux High-throughput CCD imager (PerkinElmer, Waltham, MA) equipped with standard UV fluorescence optics (340(30) nm excitation, 450(20) nm emission), then incubated (37C, protected from light) for 15 or 30 minutes (~9% conversion). The change in fluorescence intensity over the 15-minute reaction period was normalized against no-inhibitor and no-enzyme controls and the resulting percent inhibition data were fitted to a 4-parameter Hill equation. Furin Inhibitor I was used as intraplate control.
Potency is the fitted concentration of half-maximal effect.

SMILES | Potency
O=C(OCC#CCSc1nnc(-c2ccc(F)cc2)o1)c1ccc(F)cc1 | inactive
O=C(Nc1ccc(Oc2ccccc2)cc1)O[C@@H]1CO[C@H]2[C@@H]1OC[C@@H]2NS(=O)(=O)c1ccc(Cl)cc1 | inactive
O=C(COC(=O)c1cccc(NC(=O)c2ccc(Br)cc2)c1)c1ccc(Br)cc1 | inactive
Cc1ccc(NC(=O)CSc2ncccc2C(=O)Oc2ccccc2Cl)cc1Cl | inactive
CCCCCCc1cc2cc(-c3nnc(-c4cccc(Cl)c4)o3)c(=O)oc2cc1O | inactive
COc1ccc(C(=O)Nc2ccc(C(=O)OCc3cc(=O)n4nc(C(C)C)sc4n3)cc2)cc1 | 59.1 µM (active)
COc1ccc(C(=O)Nc2ccc(C(=O)OCc3cc(=O)n4nc(C5CC5)sc4n3)cc2)cc1 | 13.2 µM (active)
O=C(O)c1cccc(-c2cc(C(F)(F)F)ccc2Cl)c1 | inactive
CC(C)c1nn2c(=O)cc(COC(=O)c3ccc(NC(=O)c4ccccc4Cl)cc3)nc2s1 | inactive
O=C(O)c1ccc(-c2cccc(C(F)(F)F)c2)cc1 | inactive
O=C(OCC#CCSc1nnc(-c2cccc3ccccc23)o1)c1cccc(C(F)(F)F)c1 | 37.3 µM (active)
CCOC(=O)O[C@H](C)OC(=O)C1N2C(=O)[C@H](NC(=O)[C@H](N)c3ccccc3)C2SC1(C)C (stereo not given in full) | inactive
C=CC(C)(C)c1[nH]c2ccccc2c1C1=C(O)C(=O)C(c2c[nH]c3c(CC=C(C)C)cccc23)=C(O)C1=O | inactive
CC(C)c1ccc(NC(=O)c2ccc3oc(=O)c(S(=O)(=O)c4ccc(F)cc4)cc3c2)cc1 | inactive
Cc1ccc(C(=O)Nc2ccc(C(=O)OCc3cc(=O)n4nc(C5CC5)sc4n3)cc2)cc1 | inactive
O=C(Nc1cccc2ccccc12)O[C@@H]1CO[C@H]2[C@@H]1OC[C@@H]2NS(=O)(=O)c1cccc2cccnc12 | inactive
O=C(Nc1ccccc1C(=O)OCc1cc(=O)n2nc(C3CC3)sc2n1)c1cccc(F)c1 | inactive
Cc1oc2c(cc(NS(=O)(=O)c3ccc(Br)cc3)c3ccccc32)c1C(=O)OCc1ccccc1 | inactive
COc1ccc(-c2nc3cc(F)ccc3s2)cc1OC | 3.43 µM (active)
O=c1c(O)c(Br)ccc2c(Br)c(O)c(O)c(O)c12 | 23.5 µM (active)

SMILES | Potency
O=C1C2=C(Nc3ccccc3SC2c2ccc(Cl)c(Cl)c2)c2ccccc21 (stereo not given) | inactive
O=C1OC2(c3ccccc31)c1ccc3cc(O)ccc3c1Oc1c2ccc2cc(O)ccc12 | inactive
COC(=O)c1ccc(NC(=O)CSc2ccc(-c3sc(-c4ccccc4)nc3C)nn2)cc1 | 46.9 µM (active)
CC(C)C[C@@H](NC(=O)[C@H](Cc1ccccc1)NC(=O)c1cnccn1)B(O)O | inactive
CC[C@H](C)[C@H]1O[C@]2(CC[C@@H]1C)C[C@@H]1C[C@@H](C/C=C(\C)[C@@H](O[C@H]3C[C@H](OC)[C@@H](O[C@H]4C[C@H](OC)[C@@H](O)[C@H](C)O4)[C@H](C)O3)[C@@H](C)/C=C/C=C3\CO[C@@H]4[C@H](O)C(C)=C[C@@H](C(=O)O1)[C@]34O)O2 | inactive
Cc1oc2c(cc(NS(=O)(=O)c3ccc(F)cc3)c3ccccc32)c1C(=O)OCc1ccccc1 | inactive
O=c1oc2cc(O)ccc2cc1-c1nc(-c2ccc(Cl)c(Cl)c2)cs1 | inactive
COCCOC(=O)c1c(C)n(S(=O)(=O)c2ccc(C)cc2)c2ccc(NS(=O)(=O)c3ccc(C)cc3)cc12 | inactive
CC(=O)Oc1cc2c(c(C)c1OC(C)=O)CC=C1[C@@]2(C)CC[C@@]2(C)[C@H]3C[C@](C)(C(=O)O)CC[C@]3(C)CC[C@]12C | inactive
CCCCCCCCCC(=O)N[C@H](CCCN=C(N)N)C(=O)N[C@@H](C(=O)N[C@H](CCCCN)C(=O)N[C@@H](CCCN=C(N)N)C(=O)CCl)C(C)C | 0.0891 µM (active)
COc1ccccc1N1CCN(CCn2c(=O)c3c(c4ccccc4n3C)n(C)c2=O)CC1 | 24.1 µM (active)
O=C(O)COc1ccc(-c2nccc3c2C(=O)N(Cc2cccc(C(F)(F)F)c2)CC(COc2ccccc2)O3)cc1 (stereo not given) | inactive
Nc1cc(N)c(N=Nc2ccc(S(=O)(=O)Nc3nccs3)cc2)cc1N=Nc1ccc(S(=O)(=O)Nc2nccs2)cc1 | 39.8 µM (active)
O=c1c(-c2cc(O)c(O)c(O)c2)coc2cc(O)c(O)c(O)c12 | inactive
N#Cc1ccccc1S(=O)(=O)N[C@H]1CO[C@H]2[C@@H]1OC[C@H]2OC(=O)Nc1ccc(Oc2ccccc2)cc1 | inactive
O=C(COc1ccc(F)cc1)Nc1ccccc1C(=O)OCc1cc(=O)n2nc(C3CC3)sc2n1 | inactive
N#C/C(=C\c1ccc(-c2ccc(Cl)c(C(=O)O)c2)o1)c1nc2ccccc2[nH]1 | inactive
O=C(O)COc1ccc(-c2nccc3c2C(=O)N(Cc2cccc(C(F)(F)F)c2)CC(COc2ccc(OC(F)(F)F)cc2)O3)cc1 (stereo not given) | 49.4 µM (active)
Cc1c2ccccc2c(CSC(=N)N)c2ccccc12 | inactive
Cc1oc2c(cc(NS(=O)(=O)c3ccc(C(C)C)cc3)c3ccccc32)c1C(=O)OCc1ccccc1 | inactive
